Compounds with a hit are over-represented: about 5.8% of the library has one in this group of screens.
uPA surface inh: qHTS for Inhibitors of Cell Surface uPA Generation; AID 540303, 2011; 330,000 tested, 0.31% active; Potency, µM (titrated, usually from 38.3 µM), most hits filed as inhibitors; cell surface uPA generation assay, qHTS; active means well fitted inhibition curve with a large enough effect; inconclusive means small, poorly fitted or top-dose-only effect; inactive means no such curve, though single readings can be large or run the other way; tested in mouse RAW 264.7 cells; further: nearly all actives have a fitted effect of over 55% in size
TRPV1 potentiator: HTS Assay for Compounds that Act as Potentiators of the Vanilloid Receptor 1; Transient receptor potential cation channel subfamily V member 1 (Homo sapiens), Q8NER1; potentiation, % at 8.33 µM; AID 540277, 2011; TRPV1-expressing cells, Fluo-8 calcium influx, capsaicin EC20 potentiation; 320,000 tested, 0.02% active; in the data active means potentiation above about 80%; inconclusive means between about 30% and that limit
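Fluo-8 calcium influx in TRPV1-expressing cells, kinetic read (ex 480/em 520 nm). Compound added and read 3 min for agonist activity, followed by capsaicin at EC20 final and 2 min further read for enhancement.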
TRPV1 ag: HTS Assay for Compounds that Act as Agonists of the Vanilloid Receptor 1; 320,000 tested, 0.19% active; Transient receptor potential cation channel subfamily V member 1 (Homo sapiens), Q8NER1; activation, % at 8.33 µM; TRPV1-expressing cells, Fluo-8 calcium influx, agonist mode; in the data active means activation above about 80%; inconclusive means between about 30% and that limit
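Cells expressing TRPV1 were dye-loaded with Fluo-8 and read kinetically: 10 s baseline, 3 min after compound (agonist portion), then 2 min after EC20 capsaicin (allosteric enhancer portion). Calcium-bound dye fluorescence at 480/520 nm.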
Gal4-VP16 FLuc: VP16 counterscreen qHTS for inhibitors of ROR gamma transcriptional activity. Drosophila S2 Gal4-VP16 UAS-luciferase, luminescence, 20 h. 310,000 tested, 3.5% active. Potency, µM (highest dose often 53.6 µM), hits mostly inhibitors;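 further: Gal4-VP16 expression switched on by copper sulfate through the metallothionein promoter; nearly all actives have a fitted effect of over 50% in size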
RORgamma inh: qHTS for inhibitors of ROR gamma transcriptional activity. Potency, µM (top dose mostly 53.6 µM), most hits filed as inhibitors. 310,000 tested, 5.4% active. AID 2551, 2010. Drosophila S2 Gal4-RORgamma UAS-luciferase reporter, 20 h; further: nearly all actives have a fitted effect of over 60% in size
Target sequence (P51450 whole entry, looked up, the tested form may be a part): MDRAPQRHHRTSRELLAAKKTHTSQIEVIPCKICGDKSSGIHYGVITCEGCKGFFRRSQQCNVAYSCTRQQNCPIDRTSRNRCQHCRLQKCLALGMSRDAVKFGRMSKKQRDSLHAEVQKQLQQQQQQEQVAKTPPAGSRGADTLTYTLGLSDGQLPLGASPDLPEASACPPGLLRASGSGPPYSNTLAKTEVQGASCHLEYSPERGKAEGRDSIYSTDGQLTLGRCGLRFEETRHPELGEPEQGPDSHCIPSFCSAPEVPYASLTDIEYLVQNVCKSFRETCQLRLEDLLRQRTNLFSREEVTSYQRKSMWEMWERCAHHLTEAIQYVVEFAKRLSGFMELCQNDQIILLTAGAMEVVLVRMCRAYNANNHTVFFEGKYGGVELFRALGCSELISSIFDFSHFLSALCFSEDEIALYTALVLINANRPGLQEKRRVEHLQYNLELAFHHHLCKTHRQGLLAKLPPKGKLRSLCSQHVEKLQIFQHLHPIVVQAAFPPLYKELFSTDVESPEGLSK
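Read-out: Photinus luciferase luminescence; inhibitors lower reporter signal. Insect Schneider cells with Gal4-ROR gamma fusion under metallothionein promoter, UAS reporter; 700 uM final copper sulfate induction, 20 hr, ambient temperature.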
Of the large screens only hits and unclear results are named; the others gave an inactive call. Unless noted, the call rests on the fitted dose curve; in most records, active means well fitted curve in the direction sought with a large enough effect; inconclusive means small, poorly fitted or top-dose-only effect, or another doubt; inactive means no such curve, though single readings can be large; an effect the other way counts as inactive or inconclusive.

Cc1ccc2c(Cl)cc(Cl)c(OCC(=O)Nc3cc(S(=O)(=O)N(C)C)ccc3C)c2n1	Gal4-VP16 FLuc inconclusive
COc1cc(/C=N/n2cc(-c3ccccc3)[nH]c2=S)cc(OC)c1O	RORgamma inh inconclusive
Cc1cccc(NC(=S)N/N=C/c2cccc([N+](=O)[O-])c2)c1	RORgamma inh 1.12µM
CC(CN(C)Cc1nc(Cc2cccc(C(F)(F)F)c2)no1)CN1CCCC1 (configuration not stated)	none (no result: uPA surface inh)
CCn1c2ccccc2c2cc(NC(=O)CSc3nnc(-c4cccc(F)c4)o3)ccc21	none
CCNc1ncc2nc(CCc3ccccc3)c(=O)n(CCC#N)c2n1	none (no result: uPA surface inh, TRPV1 potentiator, TRPV1 ag)
CSc1nc2nc3c(cc2c(=O)n1-c1ccc(C)cc1)COC(C)(C)C3	none
C/C(CC(=O)Nc1ccc(N(C)C)cc1)=N\NC(=O)c1ccc([N+](=O)[O-])cc1Cl	Gal4-VP16 FLuc inconclusive, RORgamma inh inconclusive
COc1ccc(/C=C/C(=O)Nc2ccccc2C(=O)O)cc1OC	uPA surface inh inconclusive, Gal4-VP16 FLuc 7.94µM, RORgamma inh 3.55µM
COc1cc(NC(=S)NCCCN2CCOCC2)c(OC)cc1Cl	none
COc1cccc(/C=C2\SC(=S)N(CCC(=O)N3CCCCC3CCO)C2=O)c1 (configuration not stated)	uPA surface inh inconclusive, RORgamma inh inconclusive
Cn1cccc1Cc1nnc(SCC(=O)Nc2nccs2)n1C	TRPV1 potentiator inconclusive
CC(OC(=O)CCc1nc2ccccc2c(=O)[nH]1)C(=O)NC1CCCC1 (configuration not stated)	RORgamma inh inconclusive
CN(C1=C(N2CCOCC2)C(=O)c2ccccc2C1=O)c1ccccc1	RORgamma inh 14µM
CCOc1ccc(NC(=S)Nc2ccc(F)cc2)cc1	Gal4-VP16 FLuc inconclusive, RORgamma inh 12.6µM
COc1ccc(C(=O)NC(=O)COC(=O)C2COc3ccccc3O2)cc1 (configuration not stated)	none
COc1ccc(NC(=O)c2oc3ccccc3c2CSC)cn1	TRPV1 ag inconclusive
Cc1cccc(Cn2c(NCCO)nc3c2c(=O)n(C)c(=O)n3C)c1	Gal4-VP16 FLuc 4.5µM, RORgamma inh inconclusive (no result: TRPV1 potentiator, TRPV1 ag)
CCS/C(N)=N/N=C/c1cc(C)ccc1O	Gal4-VP16 FLuc 2µM, RORgamma inh 0.708µM
O=C(CCN1CCN(c2ccccc2)CC1)N/N=C/c1ccccc1O	Gal4-VP16 FLuc 6.3µM, RORgamma inh 2µM
Cc1onc(-c2ccccc2Cl)c1C(=O)N1CCN(Cc2ccc3c(c2)OCO3)CC1	none
COc1ccc2c(c1)CCc1c(C(=O)N3CCCc4ccccc43)noc1-2	RORgamma inh inconclusive (no result: uPA surface inh)
O=C1OC(=O)c2ccccc21	none (no result: uPA surface inh, TRPV1 potentiator, TRPV1 ag)
O=C(NNc1nc(-c2ccccc2)cs1)c1cccs1	Gal4-VP16 FLuc inconclusive, RORgamma inh 7.9µM
CCCCC(=O)N/N=C/c1ccc(-c2ccc([N+](=O)[O-])cc2)o1	RORgamma inh inconclusive
CCOC(=O)Cc1nc2ccccc2o1	none (no result: uPA surface inh)
S=c1[nH]ccn1-c1ccccc1Cl	RORgamma inh inconclusive
COC1=CC(=O)C(O)=C/C1=C\C=C\c1ccccc1	Gal4-VP16 FLuc 12.6µM (no result: uPA surface inh, TRPV1 potentiator, TRPV1 ag)
CC#CC[N+](C)(C)CCCCCCCCCCCC	uPA surface inh inconclusive, Gal4-VP16 FLuc 7.08µM, RORgamma inh inconclusive
CCC(C)C(=O)OC1CC(C)C=C2C=CC(C)C(CCC3CC(O)CC(=O)O3)C21 (configuration not stated)	none (no result: uPA surface inh, TRPV1 potentiator, TRPV1 ag)
O=C1/C(=C/c2cccs2)SC(=S)N1CCC(=O)N1CCCCC1CCO (configuration not stated)	Gal4-VP16 FLuc 11.2µM, RORgamma inh inconclusive
O=C(NCc1ccncc1)c1ccc(Oc2ccccc2)cc1	TRPV1 ag 91, Gal4-VP16 FLuc inconclusive, RORgamma inh inconclusive
Cc1ccccc1NC(=S)c1ccc2ccccc2n1	uPA surface inh inconclusive, Gal4-VP16 FLuc 6.3µM, RORgamma inh inconclusive
O=C(/C=C\c1ccco1)NC(=S)Nc1ccccc1O	Gal4-VP16 FLuc inconclusive, RORgamma inh 22µM
CCc1cc2c(=O)[nH]c(-c3ccccn3)nc2s1	Gal4-VP16 FLuc 25.1µM, RORgamma inh inconclusive
CC(C)C(=O)Nc1cc(C(F)(F)F)ccc1-n1ccnc1	none
O=C1C=C[C@@H](O)[C@H]2[C@@H]3C(=O)N(C[C@@H]4CCCO4)C(=O)[C@@H]3CC[C@H]12	none (no result: uPA surface inh, TRPV1 potentiator, TRPV1 ag)
COC(=O)CCSCc1cn2cc(Cl)ccc2n1	Gal4-VP16 FLuc inconclusive, RORgamma inh 6.3µM
CCOc1ccc(-c2n[nH]c(=S)c3ccccc23)cc1	Gal4-VP16 FLuc 10µM, RORgamma inh 7.1µM
O=C(CN1CC(c2ccccc2)CC1=O)N/N=C/c1cc(Br)ccc1O (configuration not stated)	Gal4-VP16 FLuc 3.2µM, RORgamma inh 4.5µM
CCn1c(C(C)NC(=O)c2ccc(Cl)cc2)n[nH]c1=S (configuration not stated)	TRPV1 potentiator inconclusive, RORgamma inh 7.1µM
Cc1cc2c(NC3CCCCC3)ncnc2s1	TRPV1 ag inconclusive, Gal4-VP16 FLuc 13µM, RORgamma inh inconclusive
O=C(CNC(=O)C1CCCCC1)OCC(=O)c1ccc(Br)cc1	none (no result: Gal4-VP16 FLuc, RORgamma inh)
CC1=NN(c2nc3ccccc3[nH]2)C(=O)/C1=C/N(C)C	Gal4-VP16 FLuc inconclusive, RORgamma inh 5µM
C=CCN1C(c2ccc(OCC)cc2)=CS/C1=C(\C#N)c1nnc2n1CCCCC2	none (no result: Gal4-VP16 FLuc)
COCC(=O)N(CCc1ccc(OC)cc1)Cc1nc2ccccc2c(=O)[nH]1	Gal4-VP16 FLuc 7.08µM, RORgamma inh 5.01µM
CCn1c(=O)c(-c2nc3ccccc3[nH]2)c(O)c2ccccc21	Gal4-VP16 FLuc 0.63µM, RORgamma inh 0.16µM
COc1cc(OC)cc(-c2cc3nc(C)c(CCC(=O)O)c(C)n3n2)c1	Gal4-VP16 FLuc 2.8µM, RORgamma inh 0.71µM
Nc1ncnc(Sc2ncccn2)c1[N+](=O)[O-]	uPA surface inh inconclusive, Gal4-VP16 FLuc 7.1µM, RORgamma inh 4µM
CCSC(=S)c1c(C)[nH]n(-c2ccccc2)c1=O	Gal4-VP16 FLuc 1.1µM, RORgamma inh 0.35µM
CC(=O)c1c(C)[nH]c(C(=O)OCC(=O)Nc2cc(Cl)ccc2[N+](=O)[O-])c1C	uPA surface inh inconclusive, Gal4-VP16 FLuc 16µM, RORgamma inh inconclusive
COc1ccc(/C=C/C(=O)Nc2ccc3c(c2)CCC3)cc1OC	Gal4-VP16 FLuc 3.98µM, RORgamma inh inconclusive
Cc1ccc(C)c(-c2cc(C(=O)Nc3nccs3)c3ccccc3n2)c1	Gal4-VP16 FLuc inconclusive, RORgamma inh 13µM (no result: uPA surface inh)
Cc1ccc(C(=O)N(Cc2ccc3c(c2)OCO3)Cc2nc3ccccc3c(=O)[nH]2)cc1	RORgamma inh inconclusive
C=C(C)CNC(=S)N/N=C(\C)c1ccc(OC)cc1	Gal4-VP16 FLuc 5µM, RORgamma inh 2.2µM
CCN(CC)c1ccc(/C=N/NC(=S)NCc2ccc(OC)cc2)cc1	Gal4-VP16 FLuc 1.41µM, RORgamma inh 0.891µM

Bioassay records from PubChem.
